VP16 counter: inhibits Gal4-VP16 luciferase reporter, ROR gamma counter-screen. Drosophila S2 Gal4-VP16 UAS-luciferase, luminescence, 20 h. Potency, µM (titrated, usually from 53.6 µM), inactives show top-dose activity, negative = inhibition, most hits filed as inhibitors. hit rate 3.5% among 310,000. AID 2546;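 note: Gal4-VP16 expression switched on by copper sulfate through the metallothionein promoter; nearly all actives have a fitted effect of over 50% in size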
12-LOX inh: blocks human arachidonate 12S-lipoxygenase. purified 12hLO, xylenol orange hydroperoxide absorbance. Potency, µM (top dose mostly 108 µM), inactives show at the top dose activity change, negative = inhibition, usual class: inhibitors. hit rate 1.1% among 580,000. AID 1671190
Target sequence (P18054 whole entry, looked up): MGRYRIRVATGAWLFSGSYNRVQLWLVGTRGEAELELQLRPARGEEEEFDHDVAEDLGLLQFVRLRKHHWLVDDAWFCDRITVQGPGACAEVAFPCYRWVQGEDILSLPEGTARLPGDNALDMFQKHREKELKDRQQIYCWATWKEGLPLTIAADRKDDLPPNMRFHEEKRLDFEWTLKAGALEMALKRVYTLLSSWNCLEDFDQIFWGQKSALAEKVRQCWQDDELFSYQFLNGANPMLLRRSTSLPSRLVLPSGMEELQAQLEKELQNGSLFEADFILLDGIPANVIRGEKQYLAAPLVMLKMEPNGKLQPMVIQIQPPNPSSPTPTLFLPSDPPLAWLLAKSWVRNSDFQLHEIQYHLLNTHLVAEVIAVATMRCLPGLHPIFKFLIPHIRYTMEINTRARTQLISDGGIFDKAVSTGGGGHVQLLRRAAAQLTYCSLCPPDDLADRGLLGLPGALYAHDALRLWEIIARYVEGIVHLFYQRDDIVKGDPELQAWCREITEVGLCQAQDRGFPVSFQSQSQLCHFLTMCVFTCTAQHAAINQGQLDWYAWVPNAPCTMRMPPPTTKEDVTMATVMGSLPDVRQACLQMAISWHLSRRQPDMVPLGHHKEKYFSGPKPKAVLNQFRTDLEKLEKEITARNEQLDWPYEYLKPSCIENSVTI
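Purified human 12hLO (150 nM final) in 25 mM Hepes, 0.01% Triton X-100, pH 7.0 was preincubated 15 min at room temperature with compound. Then 40 uM arachidonic acid was added, 30 min. Hydroperoxide was read by Fe-XO absorbance ratio 573/405 nm.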
ELG1 DNA repair: ELG1-dependent DNA repair inhibition | HEK293T ELG1-luciferase reporter, luminescence, 16 h; DNA damage induced by 5-fluorouridine | Potency, µM (series often up to 46.1 µM), for the others: at the highest dose activity change, negative = inhibition, usual class: inhibitors | hit rate 2.3% among 330,000 | AID 504467; note: nearly all actives have a fitted effect of over 55% in size
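DMSO vehicle served as the neutral condition. Each well held 2,000 cells given 5-fluorouridine plus compound; after 16 hr at 37 °C/5% CO2, ONE-Glo was added and luciferase measured 30 min later.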
RORg inh: inhibitors of mouse ROR gamma transcriptional activity. Drosophila S2 Gal4-RORgamma UAS-luciferase reporter, 20 h. Potency, µM (top dose mostly 53.6 µM), inactives show at the top dose activity change, negative = inhibition, usual class: inhibitors. hit rate 5.4% among 310,000; note: nearly all actives have a fitted effect of over 60% in size
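Luminescence from a UAS-regulated Photinus luciferase reporter in stably transfected Drosophila Schneider cells is measured; decreased signal marks ROR gamma inhibition. Fusion expression is induced by 700 uM copper sulfate for 20 hr.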
DT40 TDP1 no CPT: qHTS for Inhibitors of human tyrosyl-DNA phosphodiesterase 1 (TDP1): qHTS in cells in absence of CPT; Potency, µM (top dose mostly 46.2 µM), for inactives: at the highest dose activity change, negative = growth inhibition, hits mostly inhibitors; hit rate 15% among 420,000; DT40 Tdp1-/- hTDP1 cells, no CPT, ATP luminescence, 48 h; AID 686978, 2013; note: nearly all actives have a fitted effect of over 55% in size
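No-CPT arm: Tdp1-/-;hTDP1 DT40 cells (400/well) plus compounds, incubated ≥48 hr at 37 °C. Readout CellTiter-Glo luminescence.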
TDP1 cell CPT: growth inhibition of DT40 Tdp1-/-;hTDP1 cells with camptothecin (screen for TDP1 inhibitors); chicken DT40 Tdp1-/-;hTDP1 cells + 20 nM CPT, ATP luminescence, 48 h; Potency, µM (highest dose often 46.2 µM), for the others: top-dose activity change, negative = growth inhibition, usual class: inhibitors; hit rate 12% among 420,000; AID 686979; note: nearly all actives have a fitted effect of over 55% in size
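Chicken DT40 Tdp1-/- cells stably complemented with human TDP1 were seeded at 400 cells/well in medium containing 20 nM camptothecin, exposed to pin-transferred compounds, and grown at 37 °C for at least 48 hr. Viability was read as ATP luminescence.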
Active calls of the source: *; ? = inconclusive; nt = not tested or not shown; [ ] = another dose, or the depositor's remark. Hits are enriched below; roughly 15% of the tested compounds scored in any of these assays. Calls come from the whole dose curve; as a rule, active = well fitted curve in the direction sought with a large enough effect; inconclusive = small, poorly fitted or top-dose-only effect, or another doubt; inactive = no such curve, though single readings can be large; an effect the other way counts as inactive or inconclusive. % is set by controls: 0 for no effect and ±100 for the full control effect; potency is the fitted concentration of half-maximal effect.

SMILES | VP16 counter | 12-LOX inh | ELG1 DNA repair | RORg inh | DT40 TDP1 no CPT | TDP1 cell CPT
Cc1ccc(-c2ccc(CN3C(CC(C)C)C(=O)N(Cc4cn(CCC5OCCCO5)nn4)CCS3(=O)=O)cc2)cc1 (stereo not drawn) | nt | -15% | nt | nt | 21µM* | 18µM*
Cc1c(N=Cc2cc(Br)cc(Br)c2O)cccc1C(=O)O | -21% | 50µM* | -14% | ? | ? | ?
O=C(Nc1nccs1)c1cc([N+](=O)[O-])ccc1Cl | nt | 0% | 10% | nt | ? | ?
COc1ccc(OCCn2c(NC(=O)c3ccco3)nc3ccccc32)cc1 | 2.8µM* | 0% | 13µM* | 2.2µM* | 23µM* | 18µM*
c1ccc2c(Nc3nc(-c4ccncc4)nc4ccccc34)cccc2c1 | -23% | -20% | ? | 25% | ? | ?
COc1ccc2[nH]c(=O)c(CN(CCc3ccccc3)Cc3nnnn3CC3CCCO3)cc2c1 (stereo not drawn) | 2% | -15% | ? | -19% | 29µM* | 6.5µM*
CN(C)C(=O)CN1CCCC(N2CCN(c3cccc(C(F)(F)F)c3)CC2)C1 (stereo not drawn) | nt | 40% | nt | nt | nt | nt
Cc1ccc(C(=O)N/C(=C\c2cccs2)c2nc3ccccc3[nH]2)cc1 | -19% | -8% | 2% | 26% | ? | 16µM*
COC(=O)c1ccc(NC(=O)c2nc(S(=O)(=O)Cc3ccccc3F)ncc2Cl)cc1 | nt | nt | nt | nt | 0.89µM* | 0.71µM*
CC(Sc1nc2cc(Cl)ccc2s1)C(=O)NCc1ccc2c(c1)OCO2 (stereo not drawn) | nt | -29% | nt | nt | nt | nt
Cc1noc(C)c1S(=O)(=O)N1C[C@@H](Oc2cccnc2)C[C@H]1C(=O)N1CCOCC1 | nt | 51% | nt | nt | nt | nt
O=C(NC1CCCN(c2cc(-c3ccccc3)[nH]n2)C1)C1CCCC1 (stereo not drawn) | nt | 48% | nt | nt | nt | nt
N#CC(c1ccccc1)C(CC(=NO)c1ccccc1)c1ccccc1 (stereo not drawn) | nt | ? | nt | nt | 10µM* | 23µM*
Cc1ccc(C)c(NC2=C(c3ccc(C(F)(F)F)cc3)C(=O)c3ccccc32)c1 | nt | -18% | nt | nt | 5.8µM* | 5.8µM*
COc1ccc(C2C3=C(CC(C)(C)CC3=O)Oc3ncn(Cc4ccco4)c(=N)c32)cc1 (stereo not drawn) | -15% | 12% | -18% | 24% | -28% | -18%
C[C@@]12CCC=C[C@H]1[C@H](c1ccc3ccccc3c1/C=C/c1ccccc1)N(Cc1ccccc1)C2=O | 2% | 14% | -3% | -5% | ? | 2.1µM*
O=CNNC(=S)Nc1ccc(Cl)cc1Cl | nt | 35% | nt | nt | nt | nt
O=C(Nc1cccc(Cl)c1)Nc1csc([N+](=O)[O-])c1 | ? | ? | ? | -13% | 2.3µM* | 2.9µM*
COc1ccccc1NC(=O)CSc1nnc(C2CCCCC2)n1C | 8% | 0% | -1% | 30% | -31% | 2%
Cc1ccc(CNC(=O)c2cccc(-c3ccc(S(=O)(=O)N4CCCCC4)cc3)c2)cc1 | nt | -21% | nt | nt | nt | nt
Cc1ccc(S(=O)(=O)c2c(C)c(C)c(C)[nH]c2=O)cc1 | -10% | -4% | 13% | -9% | 13% | -26%
COc1ccc(CNC(=O)NC(c2ccccc2)c2ccncc2)cc1 (stereo not drawn) | nt | 3% | nt | nt | nt | nt
COc1cccc(-n2c(SCC(=O)Nc3cc(C)ccc3C)nc3c(oc4ccccc43)c2=O)c1 | nt | -22% | nt | nt | 13µM* | ?
Cc1ccc(S(=O)(=O)N2CCN(c3ccc(C(=O)N4CCOCC4)cc3[N+](=O)[O-])CC2)cc1 | -26% | -5% | 18µM* | ? | 12µM* | 18µM*
